The source of these data is PubChem BioAssay.

Unmarked numbers belong to inactive results.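 How the source made its calls, unless noted: active means NADPH fluorescence slope more negative than the mean of all samples by about 3 SD, 99.7% confidence; inactive means the rest.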

The first test deals with Voltage-gated potassium channel subunit beta-2 (Rattus norvegicus) (UniProt P62483). In words: KvBeta enzyme negative modulators, primary screen, biochemical, NADPH fluorescence (AID 622;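 active means fluorescence slope higher than the sample average by over 3 SD, cut at about -0.22 in these data, passing the limit was not always enough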;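 further: slope of raw intensity against log time taken from 70 to 1610 s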). Particulars: recombinant KvBeta, 4-cyanobenzaldehyde reduction, at 10 µM, stronger effect = higher value.
Chain of Voltage-gated potassium channel subunit beta-2 (Rattus norvegicus) (P62483 whole entry, looked up): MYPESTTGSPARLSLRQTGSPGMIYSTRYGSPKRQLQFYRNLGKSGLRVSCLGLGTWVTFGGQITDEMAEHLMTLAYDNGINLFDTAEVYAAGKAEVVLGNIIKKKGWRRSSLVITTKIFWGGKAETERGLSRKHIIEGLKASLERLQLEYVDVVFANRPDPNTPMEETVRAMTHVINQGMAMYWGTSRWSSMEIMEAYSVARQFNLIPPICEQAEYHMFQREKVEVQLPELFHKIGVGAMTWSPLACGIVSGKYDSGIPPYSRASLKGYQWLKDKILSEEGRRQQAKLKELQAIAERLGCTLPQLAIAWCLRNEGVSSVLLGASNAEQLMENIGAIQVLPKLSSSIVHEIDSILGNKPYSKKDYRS
In the case of `CCOCCn1cnc2sc(C(=O)Nc3nc(C)c(C(=O)OCC)s3)c(C)c2c1=O`, the fluorescence slope is -0.26.
As to `CCC(=NC(C)c1ccccc1)c1c(O)n(C)c(=O)n(C)c1=O` (centres undefined), the fluorescence slope is -0.518.
Still for that read-out and setting: under `COc1cc(=O)[nH]c(SCc2c(F)c(F)c(F)c(F)c2F)n1` stands -0.436; under `CCCC(=O)N1CCN(c2ccc(NC(=O)c3ccc(Br)o3)cc2)CC1`, -0.457.
Still for that read-out and setting: under `COc1ccc(Cc2nn3c(-c4cc(OC)c(OC)c(OC)c4)nnc3s2)cc1` stands -0.254; under `CC(C)CCNC(=O)CCNS(=O)(=O)c1ccc(Cl)cc1`, -0.566.
As for `CCn1c(C(=O)OC)cc2c1ccn2-c1ccc(F)cc1`, the fluorescence slope is -0.61.
For `O=C(CSc1nnc(Cc2ccccc2)n1C1CCCCC1)N1CCOCC1`, the fluorescence slope was -0.463.
The same measure, in the same setting: the result for `CC(=O)c1c(C)[nH]c(C(=O)Nc2ccc3c(c2)OCCO3)c1C` reads -0.596; that for `COCCn1nnnc1C(C(C)C)N(Cc1cccnc1)Cc1ccccc1Cl` (centres undefined), -0.574.
Same read-out and setting: under `Cc1c(Cc2ccccc2)sc(N)c1C(N)=O` stands -0.574; under `O=C(CN(c1ccc(F)cc1)S(=O)(=O)c1ccc2c(c1)OCCO2)NCC1CCCO1` (centres undefined), -0.453; under `O=C(Nc1ccccc1)c1cccnc1N1CCOCC1`, -0.449.
Consider `Cc1c(NC(=O)CN2c3cccc4cccc(c34)S2(=O)=O)c(=O)n(-c2ccccc2)n1C`, for which the fluorescence slope was -0.442.
`Cc1ccc(S(=O)(=O)NCCC(=O)OCn2nnc3ccccc3c2=O)cc1`: the fluorescence slope is -0.454.
As to `c1ccc2nc(-c3nc4ccccc4[nH]3)ccc2c1`, the fluorescence slope was -0.551.
Still for that read-out and setting: the result for `COc1ccc(-n2nnc3c(=O)n(C/C=C/c4ccccc4)cnc32)cc1` reads -0.218; that for `O=C(Nc1ccccc1C(=O)N1CCCCCC1)c1cccc(S(=O)(=O)N2CCOCC2)c1`, -0.572; that for `CCOC(=O)C1=C(C)N(C)C(C)=C(C(=O)OCC)C1c1cccnc1`, -0.5.
The same measure, in the same setting: the result for `O=C(Nc1ccc(Cc2ccncc2)cc1)C1CC1` reads -0.605; that for `CCOC(=O)c1oc2ccccc2c1CSc1nnnn1-c1ccc(OC)cc1`, -0.54; that for `COc1cc(C2c3c(oc4c(C)cc(C)cc4c3=O)C(=O)N2Cc2cccnc2)cc(OC)c1OC` (centres undefined), -0.552.
The same measure, in the same setting: the result for `CC(=O)N1CCc2cc(S(=O)(=O)NCCC3=CCCCC3)ccc21` reads -0.425.
In the case of `CC1=C(C(=O)OCCOC(C)C)C(c2cc3c(cc2Br)OCO3)C2=C(CCCC2=O)N1` (centres undefined), the fluorescence slope is -0.485.

Another test has the same target. Kind of test: KvBeta positive modulators, primary screen, biochemical, NADPH fluorescence (AID 623).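 Further: fluorescence intensity change per second fitted from 20 to 320 s.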 The conditions noted are these: Recombinant KvBeta, NADPH fluorescence decrease slope, 10 min; at 10 µM; stronger effect = lower value.
For `Cn1c(SCc2cccc3ccccc23)nnc1-c1ccco1`, the NADPH fluorescence slope is 2.1e-05.
Turning to `COc1ccc(CC(=O)OCC(=O)NC(=O)NC2CCCCC2)cc1`, the NADPH fluorescence slope is 4.4e-05.
For the compound `CCn1c(C)nc2cc(C(=O)OC(C(F)(F)C(F)F)C(F)(F)C(F)F)ccc21`, the NADPH fluorescence slope was -2.6e-05.
Same read-out and setting: the result for `CCCn1c2c(c(O)c(C(=O)NC)c1=O)CCCC2` reads -6.4e-05; that for `COCCNC(=O)CN(C)S(=O)(=O)c1ccc2c(c1)OCCO2`, 1.9e-05; that for `O=C(CN1C(=O)CC(c2ccco2)Sc2ccccc21)Nc1ccc2c(c1)OCCO2` (centres undefined), -1.9e-05.
Still for that read-out and setting: under `COc1ccc2c(c1)CCc1c(C(=O)NCc3cccnc3)noc1-2` stands -0.000203.
On to `OCc1nc(CO)n(Cc2ccccc2)n1`, for which the NADPH fluorescence slope was -4.7e-05.
Same read-out and setting: the result for `CC(=O)Nc1ccc(NC(=O)c2ccccc2N(C)S(C)(=O)=O)cc1` reads -5.4e-05; that for `Cc1noc(NS(=O)(=O)c2ccc(NC(=O)CCC3CCCC3)cc2)c1C`, -1.2e-05; that for `CCCNC(=O)c1c(N)n(-c2cc(OC)cc(OC)c2)c2nc3ccccc3nc12`, 2.2e-05.
Take `Cc1ccc(CN2C(=O)CCC2C(=O)NCC2CCCO2)cc1` (centres undefined): the NADPH fluorescence slope is -2.2e-05.
The same measure, in the same setting: under `COc1ccc(CC(NC(C)=O)C(=O)NC2CCN(c3nc(C)cc(C)c3C#N)CC2)c(OC)c1` (centres undefined) stands -1.7e-05; under `CC1(C)CC(=O)c2c(O)cc(O)cc2O1`, -4.2e-05.
Regarding `COc1ccc(C2C(C#N)=C(C)NC3=C2C(=O)CC(C)(C)C3)c(OC)c1` (centres undefined), the NADPH fluorescence slope is -4.1e-06.
On the same count and under the same terms, under `CC(C(=O)OCn1nnc2ccccc2c1=O)N1C(=O)c2ccccc2C1=O` (centres undefined) stands 2e-05; under `CCOCCn1cnc2sc(C(=O)Nc3nc(C)c(C(=O)OCC)s3)c(C)c2c1=O`, 4.1e-06.
On the same count and under the same terms, under `CCC(=NC(C)c1ccccc1)c1c(O)n(C)c(=O)n(C)c1=O` (centres undefined) stands -0.000132; under `COc1cc(=O)[nH]c(SCc2c(F)c(F)c(F)c(F)c2F)n1`, -4e-05.
The same measure, in the same setting: the result for `CCCC(=O)N1CCN(c2ccc(NC(=O)c3ccc(Br)o3)cc2)CC1` reads 6.7e-06; that for `COc1ccc(Cc2nn3c(-c4cc(OC)c(OC)c(OC)c4)nnc3s2)cc1`, -2.7e-05.
Take `CC(C)CCNC(=O)CCNS(=O)(=O)c1ccc(Cl)cc1`: the NADPH fluorescence slope is -1.2e-05.
The same measure, in the same setting: under `CCn1c(C(=O)OC)cc2c1ccn2-c1ccc(F)cc1` stands -2e-05; under `O=C(CSc1nnc(Cc2ccccc2)n1C1CCCCC1)N1CCOCC1`, 5e-05; under `CC(=O)c1c(C)[nH]c(C(=O)Nc2ccc3c(c2)OCCO3)c1C`, 6.7e-06.
In the case of `COCCn1nnnc1C(C(C)C)N(Cc1cccnc1)Cc1ccccc1Cl` (centres undefined), the NADPH fluorescence slope is 1.3e-05.
`Cc1c(Cc2ccccc2)sc(N)c1C(N)=O`: the NADPH fluorescence slope is -2.6e-06.
Consider `O=C(CN(c1ccc(F)cc1)S(=O)(=O)c1ccc2c(c1)OCCO2)NCC1CCCO1` (centres undefined), for which the NADPH fluorescence slope is -4.3e-05.
For `O=C(Nc1ccccc1)c1cccnc1N1CCOCC1`, the NADPH fluorescence slope is -0.000339.
On the same count and under the same terms, under `Cc1c(NC(=O)CN2c3cccc4cccc(c34)S2(=O)=O)c(=O)n(-c2ccccc2)n1C` stands -2.5e-05; under `Cc1ccc(S(=O)(=O)NCCC(=O)OCn2nnc3ccccc3c2=O)cc1`, -4.9e-05; under `c1ccc2nc(-c3nc4ccccc4[nH]3)ccc2c1`, -2.7e-05.
Same read-out and setting: the result for `COc1ccc(-n2nnc3c(=O)n(C/C=C/c4ccccc4)cnc32)cc1` reads -1.5e-05; that for `O=C(Nc1ccccc1C(=O)N1CCCCCC1)c1cccc(S(=O)(=O)N2CCOCC2)c1`, -2.1e-05; that for `CCOC(=O)C1=C(C)N(C)C(C)=C(C(=O)OCC)C1c1cccnc1`, -2.2e-05.
Regarding `O=C(Nc1ccc(Cc2ccncc2)cc1)C1CC1`, the NADPH fluorescence slope is 2.8e-05.
As for `CCOC(=O)c1oc2ccccc2c1CSc1nnnn1-c1ccc(OC)cc1`, the NADPH fluorescence slope is -4.1e-05.
Still for that read-out and setting: the result for `COc1cc(C2c3c(oc4c(C)cc(C)cc4c3=O)C(=O)N2Cc2cccnc2)cc(OC)c1OC` (centres undefined) reads 1.8e-05; that for `CC(=O)N1CCc2cc(S(=O)(=O)NCCC3=CCCCC3)ccc21`, 3.5e-05; that for `CC1=C(C(=O)OCCOC(C)C)C(c2cc3c(cc2Br)OCO3)C2=C(CCCC2=O)N1` (centres undefined), 6.8e-05.
